Here are results for eleven molecules from ChEMBL document CHEMBL3988442, “University of Dundee, Small-Polar-MMV Screening Library” (2021).

Molecules are shown by their SMILES. For some of these results: Entries with a potency or affinity are not part of this list.

Common to all, as to design: scale not given: direction of the effect not stated beside the values
Experiment [1] has as its target Protein translocase subunit SecA (Escherichia coli (strain K12)) (UniProt P10408). Put plainly: Assay to Identify E. coli SecA ATPase Inhibitors. It counts as functional. The conditions noted are these: 30 µM.
Experiment [2] addresses T1, Ubiquitin-activating enzyme e1, putative (Leishmania donovani (strain BPK282A1)) (UniProt E9BSI1).
T1 sequence (whole entry): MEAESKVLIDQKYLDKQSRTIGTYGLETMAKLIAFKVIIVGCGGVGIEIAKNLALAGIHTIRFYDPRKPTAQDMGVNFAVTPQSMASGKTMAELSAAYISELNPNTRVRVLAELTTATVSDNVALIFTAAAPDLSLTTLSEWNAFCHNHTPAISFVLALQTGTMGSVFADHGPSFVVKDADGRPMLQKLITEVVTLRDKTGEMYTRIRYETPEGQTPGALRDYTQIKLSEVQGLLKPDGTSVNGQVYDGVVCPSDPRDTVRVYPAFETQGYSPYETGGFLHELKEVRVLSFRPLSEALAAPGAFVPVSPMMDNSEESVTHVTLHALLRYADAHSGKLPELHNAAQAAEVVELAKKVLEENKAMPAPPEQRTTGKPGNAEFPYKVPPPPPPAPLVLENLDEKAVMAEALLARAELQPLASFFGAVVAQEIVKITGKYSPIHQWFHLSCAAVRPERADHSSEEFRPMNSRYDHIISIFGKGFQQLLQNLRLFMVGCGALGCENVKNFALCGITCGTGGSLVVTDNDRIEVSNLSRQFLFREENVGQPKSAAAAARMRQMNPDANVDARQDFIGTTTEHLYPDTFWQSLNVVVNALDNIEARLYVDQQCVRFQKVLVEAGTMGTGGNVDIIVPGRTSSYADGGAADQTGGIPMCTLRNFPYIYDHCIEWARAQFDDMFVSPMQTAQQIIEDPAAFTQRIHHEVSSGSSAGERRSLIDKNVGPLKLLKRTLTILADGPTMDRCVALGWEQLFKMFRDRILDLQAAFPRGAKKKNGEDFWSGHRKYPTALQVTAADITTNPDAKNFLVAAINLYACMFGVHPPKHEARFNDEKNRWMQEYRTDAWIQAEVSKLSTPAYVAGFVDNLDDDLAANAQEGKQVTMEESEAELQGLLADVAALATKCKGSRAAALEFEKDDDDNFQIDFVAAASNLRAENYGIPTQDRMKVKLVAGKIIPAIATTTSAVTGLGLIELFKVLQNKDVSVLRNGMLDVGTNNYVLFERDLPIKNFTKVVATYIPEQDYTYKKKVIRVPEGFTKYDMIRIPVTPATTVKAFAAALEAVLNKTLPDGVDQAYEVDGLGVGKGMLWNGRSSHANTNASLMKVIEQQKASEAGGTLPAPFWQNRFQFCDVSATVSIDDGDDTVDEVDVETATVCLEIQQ
Put plainly: Leishmania donovani Ubiquitin Activating Enzyme (LdE1). It counts as functional. The conditions noted are these: 30 µM.

Experiment [3] addresses AMP-activated protein kinase, AMPK (Homo sapiens) (UniProt P54646+O43741+P54619+Q9UGJ0+Q9Y478+Q13131+Q9UGI9). As to the kind of experiment: AMP-dependent Kinase enzyme assay. An in vitro enzyme assay that detects ADP turnover that is directly proportional to AMPK activity. This uses naive AMPK that is activated during the assay with MK-8722. Format: functional. As to conditions: 30 µM.

Experiment [4] addresses Sialic acid-binding Ig-like lectin 9 (Homo sapiens) (UniProt Q9Y336). As to the kind of experiment: Hs-Siglec9 ALPHAscreen SOP 20170721. The conditions noted are these: 10 µM. A general note: Bead proximity is the source of the signal in Alpha formats.
The next experiment concerns Trypanosoma cruzi. Put plainly: Trypanosoma cruzi phosphomannomutase and mannose-1-phosphate guanylyltransferase assay. Format: functional. As to conditions: 10 µM.
Experiment [5] concerns the target T2, Arginase-2, mitochondrial (Homo sapiens) (UniProt P78540).
T2 sequence (whole entry): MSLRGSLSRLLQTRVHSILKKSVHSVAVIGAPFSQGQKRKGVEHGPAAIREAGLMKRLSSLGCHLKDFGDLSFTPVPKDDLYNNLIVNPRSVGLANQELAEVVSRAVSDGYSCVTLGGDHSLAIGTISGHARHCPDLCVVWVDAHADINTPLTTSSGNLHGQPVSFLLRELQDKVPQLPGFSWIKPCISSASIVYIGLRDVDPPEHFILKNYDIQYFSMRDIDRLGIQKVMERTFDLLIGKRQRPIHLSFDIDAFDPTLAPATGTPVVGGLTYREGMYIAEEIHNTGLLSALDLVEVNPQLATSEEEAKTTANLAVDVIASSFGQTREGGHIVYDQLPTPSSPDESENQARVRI
Put plainly: in vitro enzyme assay to detect the production of urea directly proportional to the activity of Arginase II. Note: in the data most compounds retested in dose-response had high values. It counts as functional. The conditions noted are these: 33.3 µM.

In experiment [6] the target is T3, Proteasome subunit beta (Trypanosoma cruzi) (UniProt O96673).
T3 sequence (whole entry): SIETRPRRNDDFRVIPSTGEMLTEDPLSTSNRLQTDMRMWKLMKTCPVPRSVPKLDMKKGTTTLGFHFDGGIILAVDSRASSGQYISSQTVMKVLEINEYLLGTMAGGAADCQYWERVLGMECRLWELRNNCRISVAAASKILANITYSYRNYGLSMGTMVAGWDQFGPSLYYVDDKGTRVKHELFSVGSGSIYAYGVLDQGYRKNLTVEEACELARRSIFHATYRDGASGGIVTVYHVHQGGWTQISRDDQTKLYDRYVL
As to the kind of experiment: Trypanosoma cruzi proteasome chymotrypsin-like activity (TcProtChymo) assay. Note: in the data most compounds retested in dose-response had high values. Format: functional. The conditions noted are these: 9.37 µM.

The species entered for the next experiment is Homo sapiens. Put plainly: To identify inhibition of the IFN signalling (Jak-Stat) pathway via expression of an eGFP reporter gene under the control of an IFN-stimulated response element (ISRE) containing MxA promoter. Format: functional. The conditions noted are these: 30 µM. In general terms: In a reporter assay the amount or activity of a reporter protein is the signal.

Experiment [7] addresses T4, Tyrosyl-tRNA synthetase, putative (Trypanosoma cruzi (strain CL Brener)) (UniProt Q4DSP6).
T4 sequence (whole entry): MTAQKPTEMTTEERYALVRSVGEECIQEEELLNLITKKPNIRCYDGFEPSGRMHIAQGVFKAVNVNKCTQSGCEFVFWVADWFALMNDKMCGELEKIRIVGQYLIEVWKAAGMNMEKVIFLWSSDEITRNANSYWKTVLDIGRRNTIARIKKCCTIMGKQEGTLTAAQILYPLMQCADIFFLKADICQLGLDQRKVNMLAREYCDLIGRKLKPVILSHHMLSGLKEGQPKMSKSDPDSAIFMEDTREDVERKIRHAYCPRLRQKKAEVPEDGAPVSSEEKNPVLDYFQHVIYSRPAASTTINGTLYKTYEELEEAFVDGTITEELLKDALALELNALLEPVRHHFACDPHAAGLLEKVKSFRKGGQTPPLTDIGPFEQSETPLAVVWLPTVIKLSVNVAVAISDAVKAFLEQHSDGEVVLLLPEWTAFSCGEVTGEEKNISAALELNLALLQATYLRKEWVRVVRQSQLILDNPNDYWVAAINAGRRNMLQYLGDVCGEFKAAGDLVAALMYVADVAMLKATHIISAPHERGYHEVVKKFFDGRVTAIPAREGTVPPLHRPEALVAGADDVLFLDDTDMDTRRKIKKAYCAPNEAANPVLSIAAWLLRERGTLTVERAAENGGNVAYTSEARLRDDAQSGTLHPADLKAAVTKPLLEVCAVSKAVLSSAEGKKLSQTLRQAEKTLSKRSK
As to the kind of experiment: Trypanosoma cruzi tyrosyl tRNA synthetase (TcYRS) _High Tyrosine SOP. Note: in the data most compounds retested in dose-response had high values. It counts as functional. As to conditions: 30 µM.

The target in experiment [8] is T4, Tyrosyl-tRNA synthetase, putative (Trypanosoma cruzi (strain CL Brener)). As to the kind of experiment: Trypanosoma cruzi tyrosyl tRNA synthetase (TcYRS) SOP. As to conditions: 30 µM. Format: functional.
Experiment [9] has as its target Chromo domain-containing protein 1 (Saccharomyces cerevisiae (strain ATCC 204508 / S288c) (Baker's yeast)) (UniProt P32657). Put plainly: ScCHD-1 Enzyme Inhibition Assay. Note: in the data most compounds retested in dose-response had high values. It counts as functional. As to conditions: 30 µM.

Sequence of Protein translocase subunit SecA (Escherichia coli (strain K12)) (P10408 whole entry): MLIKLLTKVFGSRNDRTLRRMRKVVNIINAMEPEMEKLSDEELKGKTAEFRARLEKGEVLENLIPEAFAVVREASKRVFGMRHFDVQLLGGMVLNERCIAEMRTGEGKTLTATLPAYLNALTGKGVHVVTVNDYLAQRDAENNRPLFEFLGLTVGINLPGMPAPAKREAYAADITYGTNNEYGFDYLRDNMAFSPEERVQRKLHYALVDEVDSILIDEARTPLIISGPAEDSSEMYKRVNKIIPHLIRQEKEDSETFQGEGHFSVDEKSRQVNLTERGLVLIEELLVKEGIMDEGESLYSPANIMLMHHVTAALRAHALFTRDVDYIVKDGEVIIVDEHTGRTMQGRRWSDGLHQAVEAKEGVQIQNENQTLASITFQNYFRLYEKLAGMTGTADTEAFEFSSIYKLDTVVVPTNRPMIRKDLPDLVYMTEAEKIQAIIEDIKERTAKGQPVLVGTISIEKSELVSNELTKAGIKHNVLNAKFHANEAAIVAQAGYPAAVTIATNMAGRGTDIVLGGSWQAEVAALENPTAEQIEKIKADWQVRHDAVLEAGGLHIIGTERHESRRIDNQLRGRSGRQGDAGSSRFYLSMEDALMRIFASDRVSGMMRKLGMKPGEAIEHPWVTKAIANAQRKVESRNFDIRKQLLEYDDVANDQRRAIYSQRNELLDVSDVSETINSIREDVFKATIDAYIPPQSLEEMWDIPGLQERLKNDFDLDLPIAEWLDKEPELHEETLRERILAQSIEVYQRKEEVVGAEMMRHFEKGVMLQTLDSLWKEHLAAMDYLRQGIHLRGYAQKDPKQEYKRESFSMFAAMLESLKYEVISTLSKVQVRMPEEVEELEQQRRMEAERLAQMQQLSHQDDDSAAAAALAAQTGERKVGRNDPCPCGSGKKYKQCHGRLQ
Sequence of Sialic acid-binding Ig-like lectin 9 (Homo sapiens) (Q9Y336 whole entry): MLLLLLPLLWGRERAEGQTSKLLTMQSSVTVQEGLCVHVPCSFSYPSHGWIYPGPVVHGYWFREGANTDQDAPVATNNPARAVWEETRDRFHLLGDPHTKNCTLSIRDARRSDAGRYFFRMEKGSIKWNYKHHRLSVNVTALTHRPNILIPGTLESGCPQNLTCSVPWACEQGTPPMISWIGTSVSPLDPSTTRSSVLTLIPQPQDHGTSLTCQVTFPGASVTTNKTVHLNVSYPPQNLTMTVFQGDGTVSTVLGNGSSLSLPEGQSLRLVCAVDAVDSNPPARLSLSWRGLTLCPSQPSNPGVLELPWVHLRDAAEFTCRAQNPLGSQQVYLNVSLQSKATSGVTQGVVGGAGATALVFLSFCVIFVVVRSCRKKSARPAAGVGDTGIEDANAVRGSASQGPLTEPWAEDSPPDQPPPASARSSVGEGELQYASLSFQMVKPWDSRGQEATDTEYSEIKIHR
Sequence of Chromo domain-containing protein 1 (Saccharomyces cerevisiae (strain ATCC 204508 / S288c) (Baker's yeast)) (P32657 whole entry, the tested form may be a part): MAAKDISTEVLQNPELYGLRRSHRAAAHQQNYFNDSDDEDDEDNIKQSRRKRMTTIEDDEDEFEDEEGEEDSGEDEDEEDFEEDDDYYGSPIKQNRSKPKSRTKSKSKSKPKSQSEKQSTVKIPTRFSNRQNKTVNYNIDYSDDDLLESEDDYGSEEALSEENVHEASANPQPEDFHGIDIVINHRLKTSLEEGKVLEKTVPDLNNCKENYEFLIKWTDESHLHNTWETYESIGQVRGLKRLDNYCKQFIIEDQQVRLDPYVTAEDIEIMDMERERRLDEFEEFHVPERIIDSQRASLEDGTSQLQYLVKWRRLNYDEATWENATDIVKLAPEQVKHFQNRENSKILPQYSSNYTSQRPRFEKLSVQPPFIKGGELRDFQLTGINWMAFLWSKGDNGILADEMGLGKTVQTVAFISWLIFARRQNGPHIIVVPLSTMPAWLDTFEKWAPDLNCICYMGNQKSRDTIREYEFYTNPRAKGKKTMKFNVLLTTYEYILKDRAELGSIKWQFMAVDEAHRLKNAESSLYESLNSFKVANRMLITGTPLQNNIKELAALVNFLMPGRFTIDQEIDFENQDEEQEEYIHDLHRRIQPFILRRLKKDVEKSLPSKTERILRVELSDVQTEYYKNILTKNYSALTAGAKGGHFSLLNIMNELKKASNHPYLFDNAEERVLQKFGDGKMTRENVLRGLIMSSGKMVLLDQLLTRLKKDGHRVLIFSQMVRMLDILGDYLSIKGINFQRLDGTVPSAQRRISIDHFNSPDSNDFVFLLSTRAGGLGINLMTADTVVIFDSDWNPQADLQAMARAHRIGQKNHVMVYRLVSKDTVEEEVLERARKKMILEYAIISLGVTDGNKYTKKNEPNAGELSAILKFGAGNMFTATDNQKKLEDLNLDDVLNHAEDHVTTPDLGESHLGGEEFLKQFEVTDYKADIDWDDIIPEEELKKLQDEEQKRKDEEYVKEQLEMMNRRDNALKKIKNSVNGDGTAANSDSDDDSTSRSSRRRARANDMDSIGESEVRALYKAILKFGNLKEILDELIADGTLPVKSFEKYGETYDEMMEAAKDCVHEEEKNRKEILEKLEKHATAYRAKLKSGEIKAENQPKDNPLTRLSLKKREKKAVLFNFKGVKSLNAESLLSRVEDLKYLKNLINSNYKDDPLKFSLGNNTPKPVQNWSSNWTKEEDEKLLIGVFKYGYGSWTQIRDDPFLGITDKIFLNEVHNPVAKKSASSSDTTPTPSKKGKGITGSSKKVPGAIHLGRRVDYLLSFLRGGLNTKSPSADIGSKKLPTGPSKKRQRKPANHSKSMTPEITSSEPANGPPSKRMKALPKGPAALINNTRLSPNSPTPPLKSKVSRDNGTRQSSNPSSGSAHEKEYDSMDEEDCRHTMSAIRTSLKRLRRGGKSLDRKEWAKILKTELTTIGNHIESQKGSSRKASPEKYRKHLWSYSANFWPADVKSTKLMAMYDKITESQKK

`Cc1cc(N2CCCCCC2)n2nc(C)c(C)c2n1`: the Percent Effect in [1] is -1.9%; in experiment [2], 4.17%; in experiment [3], -3.08%; in [4], 0.107%; with Trypanosoma cruzi it was 12.2%; in [5], -0.883%. The Percent Effect in [6] was 23.3%; in the experiment listed under Homo sapiens, 3.63%; in [7], 0%; in experiment [8] it was 12.8%; in experiment [9] it was -7.26%.

On to `CNC(=O)c1ccc(CN2CCC(N(C)Cc3noc(C)n3)C2)cc1` (stereo unspecified), for which the Percent Effect in experiment [1] was -2.92%; in experiment [2], 18.2%; in experiment [3], -3.53%; in [4], -3.54%; in the experiment on Trypanosoma cruzi it was -2.25%; in experiment [5], 4.42%. Moreover, the Percent Effect in experiment [6] was 15.9%; in the experiment listed under Homo sapiens, 22.1%; in experiment [7] it was -1.91%; in experiment [8], 14.1%; in [9], -19.2%.

As to `CO[C@H]1CCN(S(=O)(=O)c2cn(C)cn2)[C@H]1Cc1cnn(C)c1`, the Percent Effect in experiment [1] was -4.55%; in [2], 2.67%; in [3] it was 1.72%; in experiment [4] it was 2.33%; in the experiment with Trypanosoma cruzi, -2.51%; in experiment [5], -52.9%. The Percent Effect in [6] was 6.15%; in the experiment filed under Homo sapiens it was 1.21%; in [7], -4.17%; in [8], -25%; in experiment [9], -4.77%.

Regarding `Cn1cc(C2CCCN2C(=O)CCCOCc2ccccc2)cn1` (stereo unspecified), the Percent Effect is -4.26% in [1]; 10.1% in experiment [2]; -1.48% in experiment [3]; -1.07% in experiment [4]; 4.25% in the experiment on Trypanosoma cruzi; -1.9% in [5]. Moreover, the Percent Effect in experiment [6] was 7.62%; in the experiment listed under Homo sapiens, 2.8%; in experiment [7], 0.493%; in experiment [8] it was 3.8%; in experiment [9], -7.66%.

As for `O=C(COC[C@H]1CC[C@H]2[C@H](CCN2c2ncccn2)O1)N1CCCC1`, the Percent Effect is -2.35% in [1]; 24.7% in experiment [2]; -1.6% in experiment [3]; 1.45% in [4]; 0% in the experiment with Trypanosoma cruzi; -1.2% in experiment [5]. The Percent Effect was 7.62% in [6]; 13.1% in the experiment listed under Homo sapiens; 5.21% in experiment [7]; 13.6% in [8]; -1.93% in experiment [9].

On to `COCCCn1c(CN2CCCC(O)C2)cnc1S(=O)(=O)C1CCCC1` (stereo unspecified), for which the Percent Effect is -5.06% in experiment [1]; 10.4% in experiment [2]; -2.5% in experiment [3]; 10.5% in [4]; 4.62% with Trypanosoma cruzi; -85.5% in [5]. The Percent Effect was 3.99% in [6]; -9.18% in the experiment listed under Homo sapiens; 3.23% in [7]; 11.1% in experiment [8]; -11% in experiment [9].

As to `O=C(c1cccc(=O)[nH]1)N(Cc1ccsc1)CC1CCCO1` (stereo unspecified), the Percent Effect in experiment [1] is -0.641%; in experiment [2] it was 10.8%; in [3], -7.24%; in experiment [4] it was 6.17%; with Trypanosoma cruzi, -0.386%; in experiment [5] it was 2.86%. Besides, the Percent Effect was 12.8% in experiment [6]; 11.3% in the experiment filed under Homo sapiens; 7.94% in experiment [7]; 17.1% in experiment [8]; -1.82% in experiment [9].

For the molecule `NC(=O)c1cc(NC(=O)N2CCCCCC2)ccc1F`, the Percent Effect in [1] was -2.22%; in experiment [2], 16.2%; in experiment [3], 5.3%; in [4] it was 2.48%; in the experiment on Trypanosoma cruzi it was 2.15%; in experiment [5], 30.4%. The Percent Effect in experiment [6] is 11.1%; in the experiment listed under Homo sapiens, 44.5%; in experiment [7] it was 6.93%; in experiment [8], 13.4%; in experiment [9] it was -2.07%.

For `COCC1CC2(CCN(C(=O)c3occc3C)CC2)CO1` (stereo unspecified), the Percent Effect in [1] was -0.186%; in [2], 2.6%; in experiment [3], 22.5%; in [4] it was 0.84%; in the experiment on Trypanosoma cruzi, -6.61%; in [5], 4.52%. For the same molecule, the Percent Effect in experiment [6] was 3.65%; in the experiment filed under Homo sapiens it was 5.99%; in experiment [7] it was -2.12%; in [8] it was -1.28%; in [9], -1.99%.

On to `Cc1nn(C)c(N(C)C)c1CNC1CCOc2c(F)cccc21` (stereo unspecified), for which the Percent Effect is -6.1% in experiment [1]; 5.26% in experiment [2]; -2.48% in experiment [3]; 4.77% in experiment [4]; -6.01% in the experiment on Trypanosoma cruzi; 0.766% in experiment [5]. The Percent Effect is 8.02% in experiment [6]; 9.98% in the experiment filed under Homo sapiens; 6.37% in experiment [7]; 4.88% in experiment [8]; 2.09% in experiment [9].

For `O=C(CC1CCCO1)NCc1ccccc1Cn1cncn1` (stereo unspecified), the Percent Effect is -2.25% in [1]; 15.8% in [2]; -5.58% in experiment [3]; -5.97% in experiment [4]; -7.75% in the experiment on Trypanosoma cruzi; 4.32% in experiment [5]. Also, the Percent Effect in [6] is 9.39%; in the experiment filed under Homo sapiens it was 3.32%; in experiment [7] it was 4.43%; in experiment [8], 23.5%; in experiment [9] it was -2.47%.
